In PubChem BioAssay:
The source made the active and inactive calls. Unless noted, how the calls were made is not given here.

How the values were obtained:
[1] = resazurin metabolic signal in HepG2 cells – cell-based, resazurin fluorescence, 24 h, PK04 Diversity Set, profiling panel (AID 1172); conditions: HepG2 viability, higher = more signal
[2] = budding yeast growth changes without added modifier – OD600, strain BY4716, 24 h, basal condition, primary screen (AID 1173); conditions: S. cerevisiae BY4716 growth, OD600, 24 h; higher = more signal, called active from +8 up or from −8 down
[3] = viability profiling in MM1S myeloma cells – cell-based, resazurin fluorescence, basal, 24 h, PK04 Diversity Set, profiling panel (AID 1174); conditions: higher = more signal, called active from +8 up or from −8 down;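 further: MM1S multiple myeloma cell line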
[4] = biological target: Dihydroorotate dehydrogenase (quinone), mitochondrial (Plasmodium falciparum (isolate 3D7)) (UniProt Q08210); assay: inhibition of P. falciparum DHODH – biochemical, C-terminal His tag, absorbance 600 nm, primary screen (AID 1175); conditions: PfDHODH enzyme, DCIP absorbance 600 nm; higher = more signal, called active from +8 up or from −8 down;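 further: recombinant parasite enzyme with a five histidine tag at its C terminus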
Sequence of Dihydroorotate dehydrogenase (quinone), mitochondrial (Plasmodium falciparum (isolate 3D7)) (Q08210 whole entry, looked up): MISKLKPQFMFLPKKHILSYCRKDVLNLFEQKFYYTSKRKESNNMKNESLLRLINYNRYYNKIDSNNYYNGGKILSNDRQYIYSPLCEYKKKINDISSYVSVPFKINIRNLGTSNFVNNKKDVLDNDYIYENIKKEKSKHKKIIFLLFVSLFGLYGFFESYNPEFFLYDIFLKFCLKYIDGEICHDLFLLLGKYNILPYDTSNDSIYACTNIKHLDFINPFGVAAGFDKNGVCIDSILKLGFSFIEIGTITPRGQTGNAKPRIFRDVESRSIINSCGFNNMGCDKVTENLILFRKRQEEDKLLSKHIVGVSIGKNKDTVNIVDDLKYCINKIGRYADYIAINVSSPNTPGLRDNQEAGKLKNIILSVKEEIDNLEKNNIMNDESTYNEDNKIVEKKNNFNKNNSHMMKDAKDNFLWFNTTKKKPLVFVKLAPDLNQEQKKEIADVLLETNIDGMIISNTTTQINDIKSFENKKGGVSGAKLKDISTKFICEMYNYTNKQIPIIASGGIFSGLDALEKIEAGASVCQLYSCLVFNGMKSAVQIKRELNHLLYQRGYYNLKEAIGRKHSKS

[5] = inhibition of PAO1 biofilm formation – strain PAO1, LB-PBS medium, absorbance 600 nm, primary screen (AID 1176); conditions: P. aeruginosa PAO1 growth/biofilm, A600, 12 h; higher = more signal
[6] = growth modulation of vineyard yeast isolate – strain RM11-1a, OD600, basal, 24 h, primary screen (AID 1177);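 further: cultures grown under basal conditions with no added stressor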; conditions: S. cerevisiae RM11-1a growth, OD600, 24 h; higher = more signal, called active from +8 up or from −8 down
[7] = growth of efflux-deficient E. coli DRC39 – strain DRC39, OD650, 24 h, E. coli filamentation inducers, primary screen (AID 1178);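 further: growth measured as culture turbidity by optical density at 650 nm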; conditions: E. coli DRC39 acrAB, higher = more signal, called active from +8 up or from −8 down
[8] = growth of efflux-deficient E. coli DRC39 – strain DRC39, OD650, 48 h, E. coli filamentation inducers, primary screen (AID 1179);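 further: screen aims at cell division blockers that make cells filament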; conditions: E. coli DRC39 delta-acrAB growth, higher = more signal, called active from +8 up or from −8 down
[9] = viability profiling in RPMI8226 myeloma cells – cell-based, resazurin fluorescence, basal, 24 h, PK04 Diversity Set, profiling panel (AID 1180); conditions: higher = more signal;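 further: RPMI8826 multiple myeloma cell line at 5000 cells per well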
[10] = biological target: E3 ubiquitin-protein ligase XIAP (Homo sapiens) (UniProt P98170); assay: small molecules binding XIAP protein – biophysical, small-molecule microarray, fluorescence 635 nm, primary screen (AID 1181); conditions: higher = more signal;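 further: score merges 667 nm emission and signal to noise over triplicate slides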
Sequence of E3 ubiquitin-protein ligase XIAP (Homo sapiens) (P98170 whole entry, looked up, the tested form may be a part): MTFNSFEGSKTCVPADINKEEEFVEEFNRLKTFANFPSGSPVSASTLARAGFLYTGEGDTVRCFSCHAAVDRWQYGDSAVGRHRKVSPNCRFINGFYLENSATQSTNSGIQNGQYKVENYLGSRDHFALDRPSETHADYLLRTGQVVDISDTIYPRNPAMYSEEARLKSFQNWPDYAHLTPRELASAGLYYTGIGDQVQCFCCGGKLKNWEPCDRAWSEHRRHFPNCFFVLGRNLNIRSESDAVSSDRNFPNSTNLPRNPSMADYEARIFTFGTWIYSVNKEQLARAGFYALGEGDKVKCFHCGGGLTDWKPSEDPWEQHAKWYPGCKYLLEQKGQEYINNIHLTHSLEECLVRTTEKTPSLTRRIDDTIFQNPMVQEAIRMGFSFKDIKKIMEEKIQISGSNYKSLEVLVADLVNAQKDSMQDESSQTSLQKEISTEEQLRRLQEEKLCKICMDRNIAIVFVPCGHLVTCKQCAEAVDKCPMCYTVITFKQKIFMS

[11] = system: XIP peptide (Xip251-270) binding; assay: XIP fragment 251-270 binding compounds – biochemical, small-molecule microarray, fluorescence 635/667 nm, 0.1 µg/mL protein, primary screen (AID 1182); conditions: fluorescent protein binding, 635 nm, higher = more signal, called active from +8 up or from −8 down
[12] = system: XIP peptide (Xip251-270); assay: compounds binding XIP fragment 251-270 – biochemical, small-molecule microarray, fluorescence 635/667 nm, 0.5 µg/mL protein, primary screen (AID 1183); conditions: fluorescence 635 nm, higher = more signal
[13] = blood-stage malaria parasite viability loss – strain 3D7, DAPI fluorescence, 100 nL, primary screen (AID 1184);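 further: parasites grown inside human red blood cells in medium with human serum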; conditions: P. falciparum 3D7 growth, 3 d, higher = more signal
[14] = biological target: Homeobox protein Hox-A13 (Mus musculus) (UniProt Q62424); assay: disruptors of Hoxa13 oligonucleotide interaction – biochemical, fluorescence polarization, labeled oligonucleotide, primary screen (AID 1185); conditions: Hoxa13:DNA binding, 15 min, higher = more signal, called active from +8 up or from −8 down
Sequence of Homeobox protein Hox-A13 (Mus musculus) (Q62424 whole entry, looked up): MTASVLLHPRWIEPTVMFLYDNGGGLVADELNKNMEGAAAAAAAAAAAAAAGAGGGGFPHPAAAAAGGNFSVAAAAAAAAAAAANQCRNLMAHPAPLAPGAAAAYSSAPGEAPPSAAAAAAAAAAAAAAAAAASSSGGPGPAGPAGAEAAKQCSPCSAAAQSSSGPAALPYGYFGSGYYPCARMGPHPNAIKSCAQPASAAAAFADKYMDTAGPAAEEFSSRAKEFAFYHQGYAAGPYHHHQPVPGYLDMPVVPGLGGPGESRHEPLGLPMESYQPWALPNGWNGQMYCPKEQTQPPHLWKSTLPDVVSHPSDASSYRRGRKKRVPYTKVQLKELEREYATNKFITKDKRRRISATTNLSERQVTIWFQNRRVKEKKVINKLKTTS

[15] = blockers of DNA damage checkpoint Chk1 activation – imaging, HeLa, hydroxyurea, phospho-Chk1 antibody, percent positive cells, primary screen (AID 1186); conditions: hydroxyurea-induced phospho-Chk1 immunofluorescence imaging, higher = more signal
[16] = blockers of DNA damage checkpoint Chk1 activation – imaging, HeLa, hydroxyurea, phospho-Chk1 nuclear intensity, primary screen (AID 1187); conditions: hydroxyurea-induced phospho-Chk1 immunofluorescence imaging, higher = more signal

Structure (SMILES)	z-score [1]	z-score [2]	z-score [3]	composite z-score [4]	z-score [5]	z-score [6]	z-score [7]	z-score [8]	z-score [9]	composite z-score [10]	composite z-score [11]	composite z-score [12]	z-score [13]	z-score [14]	z-score [15]	z-score [16]
COCCOC(=O)N1C(=O)[C@@]2(c3cc(C#CC4=CCCCC4)ccc31)[C@H](C(N)=O)[C@H]1C(=O)O[C@H](c3ccccc3)[C@H](c3ccccc3)N1[C@@H]2c1ccccc1OCCO	-2.76	0.132 (inactive)	-4.34 (inactive)	-0.295 (inactive)	2.21 (inactive)	1.23 (inactive)	-1.4 (inactive)	-1.23 (inactive)	-5.78	0.0899	0.859 (inactive)	0.823	-2.03	-1.26 (inactive)	-0.176 (inactive)	-0.46 (inactive)
COc1ccc(CCNC(=O)[C@@]2(Sc3ccc(C)cc3)CC(=O)N(C3Cc4ccccc4C3)[C@@H]2c2ccc(CO)cc2)cc1	0.115	0.293 (inactive)	-1.13 (inactive)	-0.396 (inactive)	0.31 (inactive)	-0.255 (inactive)	0.514 (inactive)	0.005 (inactive)	0.136	2.04	0.984 (inactive)	0.703	-1.89	0.563 (inactive)	-0.341 (inactive)	-0.452 (inactive)
CC(C)[Si](C#C[Si](C(C)C)(C(C)C)C(C)C)(O[C@H](C)c1cn([C@H](CO)Cc2ccccc2)nn1)C(C)C	0.967	0.427 (inactive)	0.786 (inactive)	-0.487 (inactive)	1.01 (inactive)	-0.504 (inactive)	1.17 (inactive)	1.19 (inactive)	1.04	0.0484	0.183 (inactive)	0.348	0.67	-0.249 (inactive)	-0.258 (inactive)	-0.36 (inactive)
O=C1N(Cc2ccccc2)Cc2ccccc2[C@@H]2OC(c3ccc(OCCCO)cc3)=N[C@]12CCS(=O)(=O)c1ccccc1	-0.121	0.691 (inactive)	-0.772 (inactive)	0.094 (inactive)	1.91 (inactive)	2.33 (inactive)	0.153 (inactive)	-0.286 (inactive)	-0.849	-0.144	0.0667 (inactive)	0.736	-2.17	0.722 (inactive)	-0.0608 (inactive)	0.268 (inactive)
CC(C)C(CO)N1C(=O)[C@@H]2C3C(=O)OCCC/C=C\[C@H]3OC23C=CCN(C(C)(C)C)C(=O)[C@@H]13 (stereo partly drawn)	-0.263	0.463 (inactive)	-0.428 (inactive)	-1.85 (inactive)	-0.0711 (inactive)	-0.348 (inactive)	0.235 (inactive)	0.129 (inactive)	-0.489	-0.204	-0.68 (inactive)	-0.201	1.16	-5.07 (inactive)	0.0464 (inactive)	-0.0642 (inactive)
O=C1c2ccccc2[C@](Cc2ccccc2I)(C(=O)NCC(F)(F)F)[C@H](c2ccc(CO)cc2)N1C1CCCCC1	-0.46	-0.754 (inactive)	0.247 (inactive)	-1.11 (inactive)	0.127 (inactive)	0.234 (inactive)	0.739 (inactive)	0.743 (inactive)	-0.581	0.129	0.759 (inactive)	0.841	-1.14	-3.97 (inactive)	-0.68 (inactive)	-0.11 (inactive)
CC1CC/C=C\[C@H]2OC34C=CCN(c5ccc(Cl)cc5)C(=O)[C@H]3N(CCCCCO)C(=O)[C@]4(C)C2C(=O)O1 (stereo partly drawn)	-0.773	0.0314 (inactive)	0.421 (inactive)	1.22 (inactive)	-0.801 (inactive)	0.0329 (inactive)	-0.113 (inactive)	0.227 (inactive)	0.0738	0.102	-0.546 (inactive)	-0.613	-0.396	-4.96 (inactive)	1 (inactive)	0.917 (inactive)
CCOc1cc(C(O)C2C=CC3C(=O)N(c4ccccc4)C(=O)C3N2Nc2ccc(C#N)cc2)ccc1O (stereo not drawn)	-1.79	-0.0687 (inactive)	-1.71 (inactive)	0.45 (inactive)	0.888 (inactive)	0.093 (inactive)	-0.523 (inactive)	-0.245 (inactive)	-1.4	-0.0438	0.186 (inactive)	0.535	-0.435	-4.2 (inactive)	-0.22 (inactive)	-0.0602 (inactive)
COC(=O)[C@@]1(Cc2ccc(OC)cc2)[C@H]2c3cc(C(=O)N(C)C)n(C[C@H](O)CO)c3C[C@H]2CN1C(=O)c1ccccc1	-1.17	1.02 (inactive)	-2.31 (inactive)	-0.791 (inactive)	2.01 (inactive)	0.166 (inactive)	-1.46 (inactive)	-1.11 (inactive)	-1.95	0.441	0.309 (inactive)	-0.587	-1.74	-3.35 (inactive)	0.708 (inactive)	0.22 (inactive)
CCOC(=O)C1=C[C@@H](c2ccccc2)N(S(=O)(=O)c2ccc(C)cc2)[C@H]1c1ccccc1Cl	-0.695	2.1 (inactive)	-0.898 (inactive)	0.268 (inactive)	0.244 (inactive)	2.01 (inactive)	-0.581 (inactive)	-0.591 (inactive)	-1.88	-0.136	0.566 (inactive)	0.307	-2.02	0.552 (inactive)	-0.339 (inactive)	-0.865 (inactive)
CN(C)C(=O)[C@]1(CCS(=O)(=O)c2ccccc2)N=C(c2ccc(OCCCO)cc2)O[C@@H]1c1ccccc1N=[N+]=[N-]	-0.622	-0.0799 (inactive)	-0.99 (inactive)	1.05 (inactive)	0.218 (inactive)	0.386 (inactive)	0.292 (inactive)	0.393 (inactive)	-1.01	0.273	1.1 (inactive)	0.821	-2.34	-3.11 (inactive)	-0.197 (inactive)	-0.447 (inactive)
COC(=O)[C@@]1(Cc2ccccc2)[C@H]2c3cc(C(=O)N(C)C)n(Cc4c(CO)[nH]cc(C)c4=O)c3C[C@H]2CN1C(=O)c1ccccc1	-0.613	1.79 (inactive)	-0.706 (inactive)	0.0442 (inactive)	0.507 (inactive)	1.24 (inactive)	-0.198 (inactive)	0.0568 (inactive)	0.0961	-0.0663	0.278 (inactive)	0.3	-1.16	-5.3 (inactive)	-0.0454 (inactive)	0.0707 (inactive)
CCOC(=O)C1=CC[C@@H](c2ccc(OCc3ccccc3)c(OC)c2)N(S(=O)(=O)c2ccc(C)cc2)[C@H]1c1ccc(SC)cc1	0.579	0.49 (inactive)	-0.107 (inactive)	-0.322 (inactive)	1.64 (inactive)	-0.759 (inactive)	-0.286 (inactive)	-0.361 (inactive)	-0.455	0.307	0.56 (inactive)	0.569	-2.05	1.81 (inactive)	-0.387 (inactive)	-0.768 (inactive)
COc1ccc([Si](C)(C)[C@@H]2[C@@H](CCO)O[C@]3(C(=O)N(Cc4ccc(N5CCCCC5=O)cc4)c4ccccc43)[C@H]2C)cc1	-0.723	-0.173 (inactive)	-0.75 (inactive)	-3.05 (inactive)	1.45 (inactive)	2.69 (inactive)	1.99 (inactive)	1.14 (inactive)	-2.24	-0.184	2.99 (inactive)	0.769	-2.69	-5.03 (inactive)	-0.913 (inactive)	0.261 (inactive)
COc1cc(OC)c(C(O)C2C=CC3C(=O)N(C)C(=O)C3N2NC(=O)OC(C)(C)C)cc1Br (stereo not drawn)	-1.88	-5.3 (inactive)	-0.652 (inactive)	0.985 (inactive)	0.683 (inactive)	1.18 (inactive)	-0.143 (inactive)	-0.376 (inactive)	-0.34	0.677	-0.121 (inactive)	0.759	-0.107	-2.6 (inactive)	0.111 (inactive)	-0.0533 (inactive)
COC(=O)[C@@]1(Cc2ccc(OC)cc2)[C@H]2c3cc(C(=O)N(C)C)n(Cc4ccc(Cl)c(C(F)(F)F)c4)c3C[C@H]2CN1C(=O)c1ccccc1	-1.21	1.86 (inactive)	-2.74 (inactive)	0.381 (inactive)	0.812 (inactive)	0.673 (inactive)	-0.505 (inactive)	-0.0176 (inactive)	-2.7	0.216	-0.0177 (inactive)	0.267	-1.48	-3.47 (inactive)	0.472 (inactive)	0.127 (inactive)
COC(=O)[C@@]1(Cc2ccccc2)[C@H]2c3cc(C(=O)N(C)C)n(CCN4CNCC4=O)c3C[C@H]2CN1C(=O)c1ccccc1	0.0001	1.13 (inactive)	-0.473 (inactive)	0.0849 (inactive)	-0.0703 (inactive)	0.0591 (inactive)	-0.459 (inactive)	-0.217 (inactive)	0.432	0.404	0.858 (inactive)	1.01	-0.17	-2.94 (inactive)	-0.232 (inactive)	-0.33 (inactive)
CCCNC(=O)[C@@H]1c2ccccc2C(=O)N(C(C)C)[C@H]1c1ccc(CO)cc1	0.321	0.121 (inactive)	0.551 (inactive)	-0.185 (inactive)	0.127 (inactive)	0.846 (inactive)	0.313 (inactive)	1.31 (inactive)	0.497	-0.237	0.251 (inactive)	0.658	-0.473	-1.88 (inactive)	-0.247 (inactive)	-0.333 (inactive)
